# Experiments:
# Experiment in all cases: DAPPL (digital affinity profiling via proximity ligation, sequencing); 10 mM Tris-HCl pH 7.5, 50 mM NaCl, 1 mM DTT, 4% glycerol, room temperature, 30 min; GST-TFs on glutathione beads, 16-mer random dsDNA library, 0.1% formaldehyde crosslink after washing; high values mean tight binding
# HSF1 = HSF1 (Homo sapiens, UniProt Q00613 1-529); conditions: protein: recombinant; tags: N-terminal GST; chain copies: 3; dsDNA, one strand shown
# Outline: (§1)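 Yeast served to express human transcription factors as GST fusions, which were then captured on glutathione beads and labelled with DNA barcodes. Pooled with a tag-only sample, they were incubated with 200 nmole of a 16-mer random double-stranded DNA library for 30 min at room temperature in Tris/NaCl/DTT/glycerol buffer, washed, crosslinked with 0.1% formaldehyde, ligated by proximity, amplified by PCR and sequenced. Dividing each hexamer's read frequency for a factor by its frequency for the tag-only sample gives the binding signal.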
# CRX = CRX (Homo sapiens, UniProt O43186 1-299); conditions: protein: recombinant; tags: N-terminal GST; dsDNA, one strand shown
# Outline: as §1
# ERG = target: T1, ERG (Homo sapiens, UniProt P11308 1-479); conditions: protein: recombinant; tags: N-terminal GST; dsDNA, one strand shown
# T1 sequence: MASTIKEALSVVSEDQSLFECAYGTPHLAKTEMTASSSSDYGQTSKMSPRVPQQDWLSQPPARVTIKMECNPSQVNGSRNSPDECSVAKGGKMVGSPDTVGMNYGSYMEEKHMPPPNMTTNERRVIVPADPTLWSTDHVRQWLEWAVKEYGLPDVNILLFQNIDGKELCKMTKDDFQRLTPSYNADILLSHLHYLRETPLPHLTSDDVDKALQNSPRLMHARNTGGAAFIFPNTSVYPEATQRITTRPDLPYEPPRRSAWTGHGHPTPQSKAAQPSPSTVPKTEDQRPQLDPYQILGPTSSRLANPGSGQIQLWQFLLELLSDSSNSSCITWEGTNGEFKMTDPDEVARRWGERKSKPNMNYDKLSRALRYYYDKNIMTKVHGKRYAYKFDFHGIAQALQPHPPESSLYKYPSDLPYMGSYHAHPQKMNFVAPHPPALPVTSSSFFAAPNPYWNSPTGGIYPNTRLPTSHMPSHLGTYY
# Outline: as §1
# SPI1 = SPI1 (Homo sapiens, UniProt P17947 1-270); conditions: protein: recombinant; tags: N-terminal GST; dsDNA, one strand shown
# Outline: as §1
# ETV2 = target: T2, ETV2 (Homo sapiens, UniProt O00321 1-342); conditions: protein: recombinant; tags: N-terminal GST; dsDNA, one strand shown
# T2 sequence: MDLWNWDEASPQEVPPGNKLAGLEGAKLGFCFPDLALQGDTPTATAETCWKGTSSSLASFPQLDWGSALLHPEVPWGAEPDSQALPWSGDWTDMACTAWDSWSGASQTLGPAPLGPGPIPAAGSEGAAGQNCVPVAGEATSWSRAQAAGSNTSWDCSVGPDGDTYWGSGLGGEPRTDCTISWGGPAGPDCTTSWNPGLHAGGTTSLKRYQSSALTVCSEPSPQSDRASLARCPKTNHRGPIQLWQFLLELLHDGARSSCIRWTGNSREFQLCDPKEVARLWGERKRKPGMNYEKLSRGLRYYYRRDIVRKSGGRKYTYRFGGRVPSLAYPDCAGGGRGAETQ
# Outline: as §1
# SPDEF = target: T3, SPDEF (Homo sapiens, UniProt O95238 1-335); conditions: protein: recombinant; tags: N-terminal GST; dsDNA, one strand shown
# T3 sequence: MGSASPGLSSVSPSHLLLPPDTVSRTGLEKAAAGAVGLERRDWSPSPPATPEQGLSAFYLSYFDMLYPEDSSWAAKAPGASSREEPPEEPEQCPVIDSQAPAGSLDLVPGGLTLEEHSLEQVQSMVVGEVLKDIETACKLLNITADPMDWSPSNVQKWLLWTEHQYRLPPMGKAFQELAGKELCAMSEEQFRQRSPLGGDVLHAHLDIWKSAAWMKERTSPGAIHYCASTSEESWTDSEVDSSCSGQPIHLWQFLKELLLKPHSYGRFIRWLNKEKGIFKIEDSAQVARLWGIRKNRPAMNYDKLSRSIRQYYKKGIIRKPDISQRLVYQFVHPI
# Outline: as §1
# ELF3 = target: T4, ELF3 (Homo sapiens, UniProt P78545 1-371); conditions: protein: recombinant; tags: N-terminal GST; dsDNA, one strand shown
# T4 sequence: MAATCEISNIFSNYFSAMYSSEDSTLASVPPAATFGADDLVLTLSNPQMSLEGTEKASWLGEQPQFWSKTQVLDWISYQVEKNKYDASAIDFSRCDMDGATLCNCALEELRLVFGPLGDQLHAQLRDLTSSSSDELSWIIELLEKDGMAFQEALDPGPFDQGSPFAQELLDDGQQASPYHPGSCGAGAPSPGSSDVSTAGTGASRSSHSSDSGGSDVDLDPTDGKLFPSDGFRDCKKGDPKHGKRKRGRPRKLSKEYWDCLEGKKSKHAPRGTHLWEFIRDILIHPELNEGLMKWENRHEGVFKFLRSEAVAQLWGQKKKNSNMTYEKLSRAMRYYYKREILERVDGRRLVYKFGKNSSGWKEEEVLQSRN
# Outline: as §1
# ELK1 = target: T5, ELK1 (Homo sapiens, UniProt P19419 1-428); conditions: protein: recombinant; tags: N-terminal GST; dsDNA, one strand shown
# T5 sequence: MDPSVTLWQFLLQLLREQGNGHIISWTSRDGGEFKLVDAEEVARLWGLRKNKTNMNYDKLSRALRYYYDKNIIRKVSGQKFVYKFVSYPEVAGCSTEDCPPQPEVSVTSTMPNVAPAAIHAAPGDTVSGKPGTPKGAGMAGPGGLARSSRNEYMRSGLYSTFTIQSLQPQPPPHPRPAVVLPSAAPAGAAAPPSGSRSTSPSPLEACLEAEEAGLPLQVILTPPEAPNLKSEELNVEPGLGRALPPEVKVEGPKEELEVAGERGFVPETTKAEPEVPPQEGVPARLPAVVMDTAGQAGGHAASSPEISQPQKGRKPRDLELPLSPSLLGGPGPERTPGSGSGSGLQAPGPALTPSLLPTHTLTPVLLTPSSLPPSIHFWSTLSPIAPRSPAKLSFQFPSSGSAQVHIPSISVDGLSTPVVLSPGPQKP
# Outline: as §1
# GABPA = target: T6, GABPA (Homo sapiens, UniProt Q06546 1-454); conditions: protein: recombinant; tags: N-terminal GST; dsDNA, one strand shown
# T6 sequence: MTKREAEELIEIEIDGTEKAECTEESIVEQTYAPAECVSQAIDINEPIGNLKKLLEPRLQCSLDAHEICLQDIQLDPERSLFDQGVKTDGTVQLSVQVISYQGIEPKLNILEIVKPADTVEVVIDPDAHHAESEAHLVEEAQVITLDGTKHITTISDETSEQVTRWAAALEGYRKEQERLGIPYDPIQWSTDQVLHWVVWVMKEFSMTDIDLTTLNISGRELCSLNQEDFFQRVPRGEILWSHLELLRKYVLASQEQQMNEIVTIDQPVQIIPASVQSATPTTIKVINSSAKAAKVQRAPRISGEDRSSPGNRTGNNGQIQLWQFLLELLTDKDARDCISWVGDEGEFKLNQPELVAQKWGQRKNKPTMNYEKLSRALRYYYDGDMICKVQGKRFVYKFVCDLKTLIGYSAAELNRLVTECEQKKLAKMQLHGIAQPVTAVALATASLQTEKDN
# Outline: as §1
# ETV3L = target: T7, ETV3L (Homo sapiens, UniProt Q6ZN32 1-361); conditions: protein: recombinant; tags: N-terminal GST; dsDNA, one strand shown
# T7 sequence: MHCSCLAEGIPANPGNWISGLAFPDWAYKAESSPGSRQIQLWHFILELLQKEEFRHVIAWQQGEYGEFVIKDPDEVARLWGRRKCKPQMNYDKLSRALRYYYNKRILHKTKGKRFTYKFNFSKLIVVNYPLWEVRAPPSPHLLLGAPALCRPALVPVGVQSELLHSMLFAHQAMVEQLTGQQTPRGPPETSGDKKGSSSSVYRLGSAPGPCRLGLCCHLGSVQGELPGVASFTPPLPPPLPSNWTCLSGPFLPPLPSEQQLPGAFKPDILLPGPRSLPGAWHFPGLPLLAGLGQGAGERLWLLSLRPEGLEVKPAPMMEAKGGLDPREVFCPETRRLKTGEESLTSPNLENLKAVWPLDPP
# Outline: as §1
# Sequence of CRX (O43186 whole entry): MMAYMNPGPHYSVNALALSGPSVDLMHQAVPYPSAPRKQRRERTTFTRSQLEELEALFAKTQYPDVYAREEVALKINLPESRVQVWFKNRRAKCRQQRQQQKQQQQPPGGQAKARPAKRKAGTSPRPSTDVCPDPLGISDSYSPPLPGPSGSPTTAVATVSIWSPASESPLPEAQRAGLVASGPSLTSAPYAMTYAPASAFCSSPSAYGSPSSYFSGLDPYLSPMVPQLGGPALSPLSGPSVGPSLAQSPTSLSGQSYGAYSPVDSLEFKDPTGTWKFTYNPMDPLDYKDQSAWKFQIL
# Sequence of HSF1 (Q00613 whole entry, the tested form may be a part): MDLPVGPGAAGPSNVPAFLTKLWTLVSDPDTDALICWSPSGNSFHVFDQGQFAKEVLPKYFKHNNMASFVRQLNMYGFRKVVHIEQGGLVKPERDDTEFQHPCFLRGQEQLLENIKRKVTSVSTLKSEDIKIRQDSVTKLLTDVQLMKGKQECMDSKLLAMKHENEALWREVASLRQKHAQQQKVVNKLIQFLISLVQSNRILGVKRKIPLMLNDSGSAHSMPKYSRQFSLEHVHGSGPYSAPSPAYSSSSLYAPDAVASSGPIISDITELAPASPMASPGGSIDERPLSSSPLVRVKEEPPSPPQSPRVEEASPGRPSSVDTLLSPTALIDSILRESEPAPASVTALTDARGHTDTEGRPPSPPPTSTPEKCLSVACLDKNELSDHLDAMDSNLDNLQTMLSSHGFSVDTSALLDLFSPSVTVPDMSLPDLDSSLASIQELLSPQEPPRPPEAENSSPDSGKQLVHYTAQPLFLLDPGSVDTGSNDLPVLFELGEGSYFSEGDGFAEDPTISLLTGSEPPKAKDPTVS
sequence,measurement,setting,value
CCAGAT,binding signal,HSF1,"1.61 fold enrichment (6-mer frequency, TF over GST control)"
same,binding signal,CRX,"1.34 fold enrichment (6-mer frequency, TF over GST control)"
TTCAGA,binding signal,ERG,"1.02 fold enrichment (6-mer frequency, TF over GST control)"
same,binding signal,SPI1,"1.04 fold enrichment (6-mer frequency, TF over GST control)"
same,binding signal,HSF1,"1.09 fold enrichment (6-mer frequency, TF over GST control)"
same,binding signal,ETV2,"1.08 fold enrichment (6-mer frequency, TF over GST control)"
same,binding signal,CRX,"1.03 fold enrichment (6-mer frequency, TF over GST control)"
same,binding signal,SPDEF,"1.01 fold enrichment (6-mer frequency, TF over GST control)"
TTAGAC,binding signal,HSF1,"1.1 fold enrichment (6-mer frequency, TF over GST control)"
same,binding signal,CRX,"1.44 fold enrichment (6-mer frequency, TF over GST control)"
GGTTAA,binding signal,HSF1,"1.02 fold enrichment (6-mer frequency, TF over GST control)"
same,binding signal,ELF3,"1.03 fold enrichment (6-mer frequency, TF over GST control)"
same,binding signal,CRX,"1.31 fold enrichment (6-mer frequency, TF over GST control)"
TCGAGT,binding signal,ELK1,"1.01 fold enrichment (6-mer frequency, TF over GST control)"
same,binding signal,GABPA,"1 fold enrichment (6-mer frequency, TF over GST control)"
same,binding signal,HSF1,"1.41 fold enrichment (6-mer frequency, TF over GST control)"
same,binding signal,ETV3L,"1.06 fold enrichment (6-mer frequency, TF over GST control)"
